# Experimental data: PubChem BioAssay (NCATS)
# Several values for one entry are separate records, joined by “and”; a condition that tells them apart may be missing. Identical values can stand only once. Inconclusive results are not listed. A call without a number means that no potency is given here. Activity calls are given as the source filed them. Unless noted, the call rests on the fitted dose curve; in most records, active means well fitted curve in the direction sought with a large enough effect; inconclusive means small, poorly fitted or top-dose-only effect, or another doubt; inactive means no such curve, though single readings can be large; an effect the other way counts as inactive or inconclusive.
# What was measured:
# [1] = molecular target: Ubiquitin carboxyl-terminal hydrolase 1 (Homo sapiens) (UniProt O94782); experiment: Inhibitors of USP1/UAF1: Pilot qHTS (AID 504865); further: nearly all actives have a fitted effect of over 35% in size; further: potency means the concentration at half of the fitted maximal effect
# Procedure, shortened: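 Enzyme-free wells gave the negative control, while test wells held 1nM USP1/UAF1 preincubated with compound for 15 min at room temperature. Ub-Rho at 150nM final started the reaction, and fluorescence at 480/540 nm was recorded kinetically.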
# [2] = molecular target: Voltage-gated inwardly rectifying potassium channel KCNH2 (Homo sapiens) (UniProt Q12809); experiment: qHTS Assay for Small Molecule Inhibitors of the Human hERG Channel Activity (AID 588834);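 further: lower thallium flux fluorescence means stronger hERG block; nearly all actives have a fitted effect of over 50% in size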; further: potency means the concentration at half of the fitted maximal effect
# Procedure, shortened: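 Blockade is seen as reduced FluxOR thallium-flux fluorescence in U2OS cells expressing hERG from a BacMam construct, in Opti-MEM with 2% FCS. Concentration-response data fitted to the Hill equation for AC50.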
# [3] = molecular target: Luciferin 4-monooxygenase (Photinus pyralis) (UniProt P08659); experiment: Biochemical firefly luciferase enzyme assay for NPC (AID 624030);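 further: purified P. pyralis luciferase at 10 nM with luciferin and ATP substrate; series mostly up to about 59 µM; nearly all actives have a fitted effect of over 70% in size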
# Procedure, shortened: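 Purified P. pyralis luciferase at 10 nM in 50 mM Tris Acetate (final), luminescence read within 5 minutes of enzyme addition to compounds. Activity normalised to PTC124 versus DMSO; concentration-response curves classed by r2, magnitude and activity.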
# [4] = molecular target: DNA dC->dU-editing enzyme APOBEC-3G (Homo sapiens) (UniProt Q9HC16); experiment: qHTS for inhibitors of Vif-A3G interactions: Validation (AID 588379)
# Procedure, shortened: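 HeLa cells stably expressing Vif and A3G-eYFP, 700 cells/well, incubated overnight at 37 deg C, then exposed to compound overnight at 37 deg C. Inhibition of Vif-mediated degradation read as increased yellow fluorescence (Ex 488/Em 500-530) by laser-scanning cytometry.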
# [5] = molecular target: Peptidyl-prolyl cis-trans isomerase NIMA-interacting 1 (Homo sapiens) (UniProt Q13526); experiment: qHTS Validation Assay to Find Inhibitors of Pin1 (AID 504536; active means well fitted inhibition curve with a large enough effect in the polarisation, with a control signal flat, not every such curve was filed as active; the % refers to the polarisation)
# Procedure, shortened: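 Fluorescence polarization competition: compounds (titration) displace HiFluor-488-labeled Pin1-1b peptide from Pin1 (0.3 uM final) in pH 7.5 HEPES buffer with DTT, 10 min at room temperature; %Activity normalized to no-enzyme wells, curves fitted.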
# [6] = molecular target: Phosphoglycerate kinase, glycosomal (Trypanosoma brucei brucei) (UniProt P07378); experiment: qHTS Validation Assay to Find Inhibitors of Phosphoglycerate Kinase (AID 504547)
# Procedure, shortened: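 PGK activity was coupled to GAPDH (100nM final), which generates the unstable substrate 1,3-bisphosphoglycerate in-well. Reactions ran 60 minutes at room temperature in 100mM TEA pH 7.6, 5mM MgCl2, 0.01% Tween-20, then Kinase-Glo Plus luminescence was read.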
# [7] = molecular target: phosphoglycerate mutase (Leishmania major) (UniProt Q4Q090); experiment: qHTS Validation Assay to Find Inhibitors of Phosphoglycerate Mutase (AID 504548);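 further: end-point luminescence from Kinase-GloPlus after the PGAM reaction; series mostly up to about 58 µM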
# Procedure, shortened: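 Inhibition of L. major PGAM was assessed by Kinase-GloPlus luminescence following a 45-minute room-temperature reaction with enzyme at 1.25nM final.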
# [8] = qHTS for Inhibitors of ATXN expression: Validation (AID 588378); further: nearly all actives have a fitted effect of over 75% in size; further: potency means the concentration at half of the fitted maximal effect
# Procedure, shortened: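 After a 2 h attachment and 24 h compound incubation, HEK293-ATXN2-FFLuc wells are read for fluorescence at 405 nm excitation/525 nm emission as a viability measure, then for Bright-Glo luminescence reflecting ATXN2 expression.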
# [9] = qHTS for Inhibitors of ATXN expression: Validation of Cytotoxic Assay (AID 588349)
# Procedure, shortened: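 Read-out: ATP-based luminescence (CellTiter Glo) reflecting viability of HEK293 cells after 72 hr incubation at 37 degrees C with a concentration series of each compound.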
# [10] = molecular target: Galactokinase (Homo sapiens) (UniProt P51570); experiment: qHTS Validation Assay for Inhibitors of Human Galactokinase (GALK) (AID 493189)
# Procedure, shortened: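 Enzyme activity is inferred from ATP consumption: human GALK phosphorylates galactose (100 uM) using 35 uM ATP for 1 h at room temperature, and luciferase-based Kinase-Glo Plus reports unconsumed ATP.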
# [11] = Validation screen for small molecules that induce DNA re-replication in SW480 colon adenocarcinoma cells (AID 504364)
# Procedure, shortened: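 250 cells/well; compound pinned in; 48 hr, 37 C, 5% CO2; Hoechst added, 40 min; nuclear fluorescence imaged, 405 ex / 500-530 em; re-replication scored as increase in high-intensity nuclei.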
# [12] = molecular target: Glucocorticoid receptor (Homo sapiens) (UniProt P04150); experiment: qHTS assay for small molecule antagonists of glucocorticoid receptor signaling (AID 588533; active means well fitted inhibition curve with a large enough effect in the signal ratio, with a control signal flat, not every such curve was filed as active; the % refers to the signal ratio)
# Procedure, shortened: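 Antagonist-mode qHTS: compound titrations added to GRE-bla HeLa cells, then dexamethasone 2 nM final; 18 h, 37 C. CCF4 FRET fluorescence normalized to dexamethasone and DMSO; IC50 from Hill fit.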
# [13] = molecular target: Vitamin D3 receptor (Homo sapiens) (UniProt P11473); experiment: qHTS assay for small molecule antagonists of vitamin D receptor signaling (AID 588541; calls by dose curve;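 further: receptor activated by calcitriol during compound treatment; series mostly up to about 77 µM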)
# Procedure, shortened: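 VDR-UAS-bla HEK293T cells in 2% charcoal-stripped FBS were stimulated with 1-alpha,25-dihydroxyvitamin D3 (3 nM final) plus compound for 16 h at 37 C. The beta-lactamase CCF4 readout was normalized to 50 nM agonist and DMSO, and Hill fits gave IC50.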
# [14] = molecular target: Vitamin D3 receptor (Homo sapiens) (UniProt P11473); experiment: qHTS assay for small molecule agonists of vitamin D receptor signaling (AID 588543; calls by dose curve)
# Procedure, shortened: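 Measured: β-lactamase reporter activity (CCF4, 405 nm excitation, 460/530 nm emission) in HEK293T VDR-UAS-bla cells after 16 h compound exposure at 37 °C. Normalization against 50 nM 1α,25-dihydroxyvitamin D3 and DMSO; Hill-fit EC50.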
# [15] = qHTS assay for small molecule agonists of retinoid X receptor alpha signaling (AID 588544; calls by dose curve); conditions: HEK293T RXRa-UAS-bla, beta-lactamase reporter, 18 h; 530 nm emission
# [16] = molecular target: Retinoic acid receptor RXR-alpha (Homo sapiens) (UniProt P19793); experiment: as above
# [17] = molecular target: Thyroid hormone receptor beta (Homo sapiens) (UniProt P10828); experiment: qHTS assay for small molecule agonists of thyroid hormone receptor beta signaling (AID 588545; calls by dose curve)
# Procedure, shortened: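 Beta-lactamase reporter activity under TR response element control is measured in HEK 293 cells after 18 hrs compound exposure. Signal is ratiometric CCF4 fluorescence, 460/530 nm.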
# [18] = qHTS assay for small molecule antagonists of retinoid X receptor alpha signaling (AID 588546; active means well fitted inhibition curve with a large enough effect in the signal ratio, with a control signal flat, not every such curve was filed as active; the % refers to the signal ratio;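 further: cells stimulated with 9-cis-retinoic acid as agonist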); conditions: HEK293T RXRa-UAS-bla, beta-lactamase ratio, antagonist mode; measured here: W530 green channel, cytotoxicity proxy
# Procedure, shortened: (§1)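 Beta-lactamase reporter inhibition, read as CCF4 fluorescence ratio (ex 405, em 460/530 nm) after 2 h at RT. HEK293T UAS-bla cells, 2500/well, were stimulated with 9-cis-RA at 500 or 100 nM final alongside test compound for 18 h at 37 C.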
# [19] = molecular target: Retinoic acid receptor RXR-alpha (Homo sapiens) (UniProt P19793); experiment: as above; conditions: HEK293T RXRa-UAS-bla, beta-lactamase ratio, antagonist mode
# Procedure, shortened: as §1
# [20] = molecular target: Thyroid hormone receptor beta (Homo sapiens) (UniProt P10828); experiment: qHTS assay for small molecule antagonists of thyroid hormone receptor beta signaling (AID 588547; active means well fitted inhibition curve with a large enough effect in the signal ratio, with a control signal flat, not every such curve was filed as active; the % refers to the signal ratio;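 further: cells stimulated with 0.4 nM T3 agonist during compound exposure; series mostly up to about 77 µM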); conditions: TR-UAS-bla HEK293, beta-lactamase ratio, antagonist mode, 18 h
# Procedure, shortened: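 TR-UAS-bla GripTite HEK293 cells in 2% charcoal/dextran FBS medium; compounds 0.59 nM to 92 uM with T3 at 0.4nM final, 18 h at 37 C. Beta-lactamase read by CCF4 fluorescence (460/530 nm); Hill fits gave IC50 and efficacy.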
# Chain of Retinoic acid receptor RXR-alpha (Homo sapiens) (P19793 whole entry, looked up): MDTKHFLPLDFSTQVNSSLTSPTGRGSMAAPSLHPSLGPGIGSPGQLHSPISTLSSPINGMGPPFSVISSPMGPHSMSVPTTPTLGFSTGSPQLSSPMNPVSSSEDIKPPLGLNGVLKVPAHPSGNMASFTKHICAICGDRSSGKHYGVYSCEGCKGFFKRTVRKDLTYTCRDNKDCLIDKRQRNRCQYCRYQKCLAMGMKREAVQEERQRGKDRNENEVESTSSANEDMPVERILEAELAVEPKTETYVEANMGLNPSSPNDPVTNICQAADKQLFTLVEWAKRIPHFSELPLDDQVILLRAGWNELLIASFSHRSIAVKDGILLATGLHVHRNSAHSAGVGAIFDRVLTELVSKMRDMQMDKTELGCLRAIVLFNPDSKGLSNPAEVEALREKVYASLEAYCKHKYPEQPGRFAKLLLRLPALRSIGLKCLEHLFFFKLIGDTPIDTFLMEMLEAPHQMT
# Chain of DNA dC->dU-editing enzyme APOBEC-3G (Homo sapiens) (Q9HC16 whole entry, looked up): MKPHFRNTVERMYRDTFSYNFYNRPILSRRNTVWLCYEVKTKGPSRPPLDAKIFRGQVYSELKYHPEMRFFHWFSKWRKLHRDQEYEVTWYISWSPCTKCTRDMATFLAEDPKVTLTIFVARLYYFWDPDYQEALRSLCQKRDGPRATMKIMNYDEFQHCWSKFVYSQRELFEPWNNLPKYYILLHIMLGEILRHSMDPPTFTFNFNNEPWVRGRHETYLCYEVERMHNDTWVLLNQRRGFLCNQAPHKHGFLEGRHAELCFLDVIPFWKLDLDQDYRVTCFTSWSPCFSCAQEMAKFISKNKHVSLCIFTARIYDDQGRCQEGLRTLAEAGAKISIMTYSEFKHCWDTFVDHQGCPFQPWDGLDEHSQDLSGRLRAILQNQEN
# Chain of Luciferin 4-monooxygenase (Photinus pyralis) (P08659 whole entry, looked up): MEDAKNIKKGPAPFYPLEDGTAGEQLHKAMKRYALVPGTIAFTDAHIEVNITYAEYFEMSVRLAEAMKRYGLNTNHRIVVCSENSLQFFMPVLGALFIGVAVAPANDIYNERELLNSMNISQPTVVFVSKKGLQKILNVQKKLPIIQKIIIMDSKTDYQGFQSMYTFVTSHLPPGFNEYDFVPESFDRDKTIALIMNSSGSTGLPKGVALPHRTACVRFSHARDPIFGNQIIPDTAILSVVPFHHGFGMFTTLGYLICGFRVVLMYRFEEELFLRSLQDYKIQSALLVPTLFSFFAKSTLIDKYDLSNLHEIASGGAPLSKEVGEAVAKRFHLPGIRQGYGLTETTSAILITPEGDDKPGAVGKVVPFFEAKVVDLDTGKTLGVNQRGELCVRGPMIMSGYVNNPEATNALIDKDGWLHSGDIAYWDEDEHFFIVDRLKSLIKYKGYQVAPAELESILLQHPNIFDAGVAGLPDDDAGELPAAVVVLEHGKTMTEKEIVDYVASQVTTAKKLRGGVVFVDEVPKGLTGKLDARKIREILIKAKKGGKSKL
# Chain of Voltage-gated inwardly rectifying potassium channel KCNH2 (Homo sapiens) (Q12809 whole entry, looked up): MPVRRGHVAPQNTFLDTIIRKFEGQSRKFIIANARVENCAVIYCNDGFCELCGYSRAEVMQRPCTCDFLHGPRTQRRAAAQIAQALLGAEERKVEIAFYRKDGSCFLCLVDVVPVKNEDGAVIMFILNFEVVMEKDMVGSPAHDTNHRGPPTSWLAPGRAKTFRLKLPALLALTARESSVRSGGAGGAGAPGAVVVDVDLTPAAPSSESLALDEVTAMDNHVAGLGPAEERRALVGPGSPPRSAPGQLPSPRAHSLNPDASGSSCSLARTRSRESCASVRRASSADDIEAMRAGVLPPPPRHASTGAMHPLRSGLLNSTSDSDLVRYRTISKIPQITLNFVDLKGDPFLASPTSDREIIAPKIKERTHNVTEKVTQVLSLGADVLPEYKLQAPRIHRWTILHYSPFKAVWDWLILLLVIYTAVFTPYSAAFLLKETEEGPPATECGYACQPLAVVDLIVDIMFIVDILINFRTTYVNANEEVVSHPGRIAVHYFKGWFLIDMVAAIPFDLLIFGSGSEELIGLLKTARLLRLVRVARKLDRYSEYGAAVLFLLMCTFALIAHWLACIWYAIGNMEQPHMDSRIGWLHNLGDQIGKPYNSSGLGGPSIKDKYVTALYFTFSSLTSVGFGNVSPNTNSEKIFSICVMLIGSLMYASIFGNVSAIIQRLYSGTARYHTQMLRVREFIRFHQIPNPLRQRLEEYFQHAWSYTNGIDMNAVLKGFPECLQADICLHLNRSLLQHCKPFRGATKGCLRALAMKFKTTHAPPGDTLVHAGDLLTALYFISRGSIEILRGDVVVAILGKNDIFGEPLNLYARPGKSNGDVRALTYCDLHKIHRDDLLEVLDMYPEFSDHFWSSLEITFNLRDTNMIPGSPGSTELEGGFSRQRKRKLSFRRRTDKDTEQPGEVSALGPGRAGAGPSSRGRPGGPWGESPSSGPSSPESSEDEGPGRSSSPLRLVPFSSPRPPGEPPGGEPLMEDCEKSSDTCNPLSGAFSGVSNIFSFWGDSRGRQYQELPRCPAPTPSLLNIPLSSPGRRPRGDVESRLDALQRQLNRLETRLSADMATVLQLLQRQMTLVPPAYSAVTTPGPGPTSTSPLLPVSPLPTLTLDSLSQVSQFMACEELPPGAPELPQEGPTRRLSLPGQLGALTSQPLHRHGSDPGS
# Chain of Thyroid hormone receptor beta (Homo sapiens) (P10828 whole entry, looked up): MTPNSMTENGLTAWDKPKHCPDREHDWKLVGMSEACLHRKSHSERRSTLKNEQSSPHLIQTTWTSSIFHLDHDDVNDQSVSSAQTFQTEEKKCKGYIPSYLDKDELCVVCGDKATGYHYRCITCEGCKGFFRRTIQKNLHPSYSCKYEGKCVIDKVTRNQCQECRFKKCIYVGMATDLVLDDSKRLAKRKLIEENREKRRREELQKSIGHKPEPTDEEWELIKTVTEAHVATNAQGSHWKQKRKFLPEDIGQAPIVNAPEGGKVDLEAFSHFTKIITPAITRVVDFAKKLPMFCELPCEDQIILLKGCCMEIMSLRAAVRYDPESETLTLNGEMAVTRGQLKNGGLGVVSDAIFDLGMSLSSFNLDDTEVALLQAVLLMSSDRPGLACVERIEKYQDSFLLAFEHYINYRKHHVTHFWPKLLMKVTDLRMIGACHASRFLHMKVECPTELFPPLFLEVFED
# Chain of Vitamin D3 receptor (Homo sapiens) (P11473 whole entry, looked up): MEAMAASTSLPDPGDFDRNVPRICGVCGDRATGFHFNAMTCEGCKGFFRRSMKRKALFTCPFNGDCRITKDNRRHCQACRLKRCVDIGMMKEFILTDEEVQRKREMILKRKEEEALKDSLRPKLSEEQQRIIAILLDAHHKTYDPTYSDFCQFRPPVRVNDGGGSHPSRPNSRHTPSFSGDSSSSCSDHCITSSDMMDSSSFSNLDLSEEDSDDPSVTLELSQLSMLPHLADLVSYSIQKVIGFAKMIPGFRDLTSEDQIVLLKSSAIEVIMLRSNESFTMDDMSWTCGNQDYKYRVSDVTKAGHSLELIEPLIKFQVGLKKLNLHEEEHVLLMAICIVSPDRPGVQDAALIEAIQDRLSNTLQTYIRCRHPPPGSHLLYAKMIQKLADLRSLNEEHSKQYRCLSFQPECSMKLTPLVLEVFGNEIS
# Chain of Ubiquitin carboxyl-terminal hydrolase 1 (Homo sapiens) (O94782 whole entry, looked up): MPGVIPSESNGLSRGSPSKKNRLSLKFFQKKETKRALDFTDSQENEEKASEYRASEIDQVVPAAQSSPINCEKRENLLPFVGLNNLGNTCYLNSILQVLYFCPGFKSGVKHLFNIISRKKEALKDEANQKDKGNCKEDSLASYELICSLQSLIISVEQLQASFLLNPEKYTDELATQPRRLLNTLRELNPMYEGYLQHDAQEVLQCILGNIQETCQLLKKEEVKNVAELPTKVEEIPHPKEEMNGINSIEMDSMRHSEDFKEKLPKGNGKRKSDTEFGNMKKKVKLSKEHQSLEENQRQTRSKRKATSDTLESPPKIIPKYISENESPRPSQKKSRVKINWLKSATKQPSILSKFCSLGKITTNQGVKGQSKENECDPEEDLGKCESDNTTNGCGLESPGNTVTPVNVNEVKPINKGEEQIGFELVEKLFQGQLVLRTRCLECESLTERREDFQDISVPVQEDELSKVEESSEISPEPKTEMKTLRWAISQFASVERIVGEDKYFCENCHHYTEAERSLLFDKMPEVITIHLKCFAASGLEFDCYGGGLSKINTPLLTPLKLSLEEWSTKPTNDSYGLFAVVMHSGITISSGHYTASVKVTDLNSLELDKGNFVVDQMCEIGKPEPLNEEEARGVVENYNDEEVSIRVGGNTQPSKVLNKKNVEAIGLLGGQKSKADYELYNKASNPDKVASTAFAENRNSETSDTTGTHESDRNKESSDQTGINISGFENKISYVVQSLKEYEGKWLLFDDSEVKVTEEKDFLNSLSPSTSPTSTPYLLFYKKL
# Chain of Peptidyl-prolyl cis-trans isomerase NIMA-interacting 1 (Homo sapiens) (Q13526 whole entry, looked up): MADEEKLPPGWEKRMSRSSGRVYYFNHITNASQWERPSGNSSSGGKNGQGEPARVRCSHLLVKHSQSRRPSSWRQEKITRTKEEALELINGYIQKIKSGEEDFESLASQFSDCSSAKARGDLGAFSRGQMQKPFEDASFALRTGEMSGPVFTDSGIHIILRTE
# Chain of Phosphoglycerate kinase, glycosomal (Trypanosoma brucei brucei) (P07378 whole entry, looked up): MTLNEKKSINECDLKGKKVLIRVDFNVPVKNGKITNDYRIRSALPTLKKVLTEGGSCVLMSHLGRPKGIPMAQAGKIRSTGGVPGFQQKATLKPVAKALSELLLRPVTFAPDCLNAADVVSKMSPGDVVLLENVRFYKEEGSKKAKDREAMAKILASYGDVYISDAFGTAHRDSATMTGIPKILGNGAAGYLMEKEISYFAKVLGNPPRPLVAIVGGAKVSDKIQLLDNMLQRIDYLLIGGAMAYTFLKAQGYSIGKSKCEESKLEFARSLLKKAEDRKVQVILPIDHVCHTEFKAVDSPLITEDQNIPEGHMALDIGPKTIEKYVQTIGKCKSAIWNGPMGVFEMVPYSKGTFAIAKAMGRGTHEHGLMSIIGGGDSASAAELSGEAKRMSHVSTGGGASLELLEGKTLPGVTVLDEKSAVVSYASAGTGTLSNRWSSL
smiles,measurement,setting,value
NS(=O)(=O)c1cc(Cl)c(Cl)c(S(N)(=O)=O)c1,Potency,[1],inactive
same,Potency,[2],inactive
same,outcome,[3],inactive
Nc1ccn([C@@H]2O[C@H](CO)[C@@H](O)[C@H]2O)c(=O)n1,Potency,[1],inactive
same,outcome,[4],inactive
Cc1ccc(NC(=O)c2cccc(N(C)C)c2)cc1NC(=O)c1ccc(O)cc1,Potency,[1],inactive
same,outcome,[4],inactive
C=CCc1cccc(C=NNC(=O)CN2CCN(Cc3ccccc3)CC2)c1O,outcome,[5],inactive
same,outcome,[6],inactive
same,outcome,[7],inactive
same,Potency,[8],3.55 µM (active)
N#Cc1c(N(CC(=O)O)CC(=O)O)sc(C(=O)O)c1CC(=O)O,Potency,[1],inactive
same,Potency,[2],inactive
same,outcome,[3],inactive
C[C@H]1O[C@@H](n2cc(F)c(=O)[nH]c2=O)[C@H](O)[C@H]1O,outcome,[5],inactive
same,outcome,[6],inactive
same,outcome,[7],inactive
same,Potency,[1],inactive
same,outcome,[9],inactive
same,Potency,[8],inactive
NCC1CCC(C(=O)O)CC1 (configuration not stated),Potency,[1],inactive
same,Potency,[2],inactive
same,outcome,[3],inactive
CS(=O)(=O)c1ccc(C2=C(c3ccccc3)C(=O)OC2)cc1,Potency,[1],inactive
same,Potency,[2],inactive
same,outcome,[3],inactive
O=C(O)c1nc(=O)[nH]c(=O)[nH]1,Potency,[1],inactive
same,Potency,[2],inactive
same,outcome,[3],inactive
CC(NCCc1ccc(O)cc1)C(O)c1ccc(O)cc1 (configuration not stated),Potency,[1],inactive
COc1nccc(-c2c(-c3ccc(F)cc3)ncn2C2CCC(O)CC2)n1 (configuration not stated),Potency,[1],inactive
same,outcome,[4],inactive
CC1C(=O)OC2C(O)C34C5CC(C(C)(C)C)C36C(OC(=O)C6O)OC4(C(=O)O5)C12O (configuration not stated),Potency,[1],inactive
same,outcome,[4],inactive
OC(c1cc(C(F)(F)F)nc2c(C(F)(F)F)cccc12)C1CCCCN1 (configuration not stated),Potency,[1],inactive
CC1(C)OC2CC3C4CC(F)C5=CC(=O)C=CC5(C)C4C(O)CC3(C)[C@]2(C(=O)CO)O1 (some centres not stated),Potency,[1],inactive
O=C1C(CCC(O)c2ccc(F)cc2)C(c2ccc(O)cc2)N1c1ccc(F)cc1 (configuration not stated),Potency,[1],inactive
same,outcome,[3],inactive
Cc1cc(NC(=O)Nc2ccc(N(C)C)cc2)c2cc(F)cc(F)c2n1,Potency,[1],inactive
same,outcome,[4],inactive
CN[C@H]1[C@@H](O[C@@H]2[C@H](O[C@@H]3[C@@H](O)[C@@H](O)[C@@H](N=C(N)N)[C@@H](O)[C@@H]3N=C(N)N)O[C@H](C)[C@@]2(O)C=O)O[C@@H](CO)[C@@H](O)[C@H]1O,Potency,[1],inactive
CCNC(=O)[C@H]1O[C@@H](n2cnc3c(N)nc(NCCc4ccc(CCC(=O)O)cc4)nc32)[C@H](O)[C@H]1O,outcome,[10],inactive
same,outcome,[11],inactive
same,Potency,[2],inactive
COc1c(C)c2c(c(O)c1CC=C(C)CCC(=O)OCCN1CCOCC1)C(=O)OC2,Potency,[1],inactive
same,Potency,[2],inactive
same,outcome,[3],inactive
N#CC(c1ccc(Cl)cc1)c1c(Cl)cc(-n2ncc(=O)[nH]c2=O)cc1Cl (configuration not stated),Potency,[1],79.4 µM (active)
same,Potency,[2],inactive
CN1CC(=O)N2C(Cc3c([nH]c4ccccc34)[C@H]2c2ccc3c(c2)OCO3)C1=O (some centres not stated),Potency,[1],inactive
same,Potency,[2],inactive
same,outcome,[3],inactive
CCCCC(C=O)NC(=O)C(CC(C)C)NC(=O)OCc1ccccc1 (configuration not stated),Potency,[1],inactive
same,outcome,[4],inactive
CN1CCN2c3ncccc3Cc3ccccc3C2C1 (configuration not stated),Potency,[1],inactive
same,outcome,[4],inactive
same,Potency,[2],inactive
same,outcome,[3],inactive
CCCCC[C@H](O)C=C[C@H]1[C@H](O)CC(=O)[C@H]1CCCCCCC(=O)O,Potency,[1],inactive
same,outcome,[4],inactive
C=C1c2cccc(O)c2C(O)=C2C(=O)[C@@]3(O)C(O)=C(C(N)=O)C(=O)[C@@H](N(C)C)[C@@H]3[C@@H](O)[C@H]12,outcome,[3],inactive
CN(C)CCN(Cc1ccc(Cl)cc1)c1ccccn1,Potency,[1],inactive
same,outcome,[3],inactive
Clc1ccc(COC(Cn2ccnc2)c2ccc(Cl)cc2Cl)c(Cl)c1 (configuration not stated),Potency,[2],4.47 µM (active)
same,outcome,[3],inactive
C[C@@H]1C[C@H]2[C@@H]3CCC4=CC(=O)C=C[C@]4(C)[C@@]3(F)[C@@H](O)C[C@]2(C)[C@@]1(O)C(=O)CO,outcome,[12],inactive
same,outcome,[13],inactive
same,outcome,[14],inactive
same,max response,[15],10.8% and 0.324%
same,outcome,[16],inactive
same,outcome,[17],inactive
same,max response,[18],18.8% and -5.96%
same,max response,[19],-0.0279% (inactive) and -1.12% (inactive)
same,activity change % (negative = inhibition),[20],1.08% (inactive) and 5.56% (inactive)
same,Potency,[2],inactive
O=C1CN2Cc3c(ccc(Cl)c3Cl)N=C2N1,outcome,[3],inactive
CC(C)(CO)[C@@H](O)C(=O)NCCC(=O)O,outcome,[3],inactive
CCC[C@H](N[C@@H](C)C(=O)N1[C@@H]2CCCC[C@H]2C[C@H]1C(=O)O)C(=O)OCC,outcome,[3],inactive
COc1ccc(-c2nc3ccc(C4=NNC(=O)CC4C)cc3[nH]2)cc1 (configuration not stated),Potency,[2],inactive
C[C@@H](O[C@H]1OCCN(Cc2n[nH]c(=O)[nH]2)[C@@H]1c1ccc(F)cc1)c1cc(C(F)(F)F)cc(C(F)(F)F)c1,outcome,[3],inactive
CC(C)CN(C[C@@H](O)[C@H](Cc1ccccc1)NC(=O)O[C@H]1CO[C@H]2OCC[C@H]21)S(=O)(=O)c1ccc(N)cc1,Potency,[1],inactive
same,outcome,[3],inactive
